# Results published in PubChem BioAssay AID463173 (ICCB-Longwood Screening Facility, Harvard Medical School, 2010).
# In all, about 52,000 compounds went through this assay and about 1,700 (3.3%) were called active. Rule as the data show it: active = survival mostly below about 52% (no sharp cut-off); inactive = mostly above about 56%. The full list was thinned out, with actives kept by preference.
# System: Wild type
# Experiment: growth inhibition of S. aureus wild type versus tarO mutant, primary screen, teichoic acid synthesis inhibitors, RN4220, OD600 (AID 463173)
# Settings: S. aureus RN4220 wild type/DeltatarO growth, OD600, 18 h, stronger effect = lower value, screened at 18.75 µg/mL (by protocol)
row,SMILES,survival
1,O=C(Nc1cccc2cccnc12)c1cccc2c(Br)cccc12,77% (inactive)
2,CCc1ccc(-n2nnc(-c3nsc(NC(=O)c4ccccc4Cl)n3)c2C)cc1,12% (active)
3,O=C(c1cccn1-c1nnc(N2CCCCC2)s1)N1CCN(c2ccc(Cl)cc2)CC1,73% (inactive)
4,COc1ccc(-c2nn(-c3ccccc3)cc2C(=O)Nc2ccccc2OC)cc1,3% (active)
5,O=C(NC1CCCCCC1)c1cc2c(Cl)nc3ccccc3c2s1,123% (inactive)
6,O=C(Cn1c(=O)n(CC2CCCO2)c(=O)c2ccccc21)Nc1cccc(Cl)c1 (centres undefined),82% (inactive)
7,CCc1ccc(S(=O)(=O)c2nnn3c2nc(N(CC)Cc2ccccc2)c2cc(Cl)ccc23)cc1,92% (inactive)
8,COc1ccc(N2CC(NC(=O)c3ccc(S(=O)(=O)N4CCCC4)cc3)CC2=O)cc1 (centres undefined),118% (inactive)
9,CCCCN1CC(c2nc3ccccc3n2CCCCOc2ccccc2C)CC1=O (centres undefined),15% (active)
10,Cn1cc(S(=O)(=O)N2CCCCC2)cc1C(=O)N1CCN(c2ccc(F)cc2)CC1,65% (inactive)
11,Cc1cc(C)cc(C(=O)N(Cc2nc(-c3ccc(Cl)cc3)no2)C(C)C)c1,17% (inactive)
12,CCOc1ccc(-n2c(SCC(=O)N3CCCCC3)nc3c([nH]c4ccccc43)c2=O)cc1,94% (inactive)
13,CC(C)CNS(=O)(=O)c1ccccc1,120% (inactive)
14,COc1ccc(CNC(=O)C(=O)NCC(c2ccc3c(c2)OCO3)N2CCOCC2)cc1 (centres undefined),80% (inactive)
15,COc1cccc(-c2cc(C(F)(F)F)nc(NCc3ccc(F)cc3)n2)c1,0% (active)
16,CCc1ccc(-n2nc(C)c3c(C(=O)Nc4cc(OC)cc(OC)c4)cc(C)nc32)cc1,66% (inactive)
17,Cc1nn(CC(=O)Nc2ccc(C(C)C)cc2)c(=O)c2c(C)n(-c3ccc(Cl)cc3)nc12,90% (inactive)
18,CCc1ccc(-n2c(N3CCN(c4cccc(C)c4C)CC3)nc3ccccc3c2=O)cc1,81% (inactive)
19,COc1ccc(CNC(=O)Cc2ccc(NC(=O)N3CCSc4ncccc43)cc2)cc1OC,75% (inactive)
20,Cc1ccc(CN2CCCn3nc(C(=O)NCCc4ccccc4C)cc3C2=O)cc1,79% (inactive)
21,COc1cc(C2N=C(N)Nc3nc4ccccc4n32)ccc1OCCC(C)C (centres undefined),85% (inactive)
22,COCCNC(=O)C1=CC(c2ccc3c(c2)OCO3)=NS(=O)(=O)N1C,103% (inactive)
23,O=C(NCc1ccc(F)cc1)c1c2c(nc3ccccc13)C(=O)N(C1CCCCC1)C2,99% (inactive)
24,O=C(CSc1nc2c([nH]c3ccccc32)c(=O)n1-c1ccccc1F)Nc1cccc(C(F)(F)F)c1,71% (inactive)

row,SMILES,survival
1,Cc1ccc(NC(=O)CCC(=O)N2Cc3ccccc3Oc3ncccc32)cc1F,82% (inactive)
2,COc1cc(Nc2nc3ccc(Cl)cc3nc2-n2nc(C)cc2C)cc(OC)c1,93% (inactive)
3,Cc1ccc(-c2nc3cc(C(C)C)ccc3o2)cc1NC(=O)c1cccs1,72% (inactive)
4,O=C(CC1(O)C(=O)N(CCc2ccccc2)c2ccc(Br)cc21)c1ccccc1O (centres undefined),6% (active)
5,Cc1ccccc1C(=O)Nc1ccc(C(=O)OCc2cc(=O)n3nc(C(C)C)sc3n2)cc1,65% (inactive)
6,CCCCN1C(=O)CN(C2CCCCCC2)C(=O)C1c1ccc(OCC)c(OC)c1 (centres undefined),78% (inactive)
7,Fc1ccccc1Cn1c(-c2ccccc2)nc2ccccc21,1% (active)
8,Cc1ccc2[nH]c3c(=O)n(CC(=O)N(CCN(C)C)Cc4ccccc4)ncc3c2c1,99% (inactive)
9,CCN(CC)C(=O)c1ccc(Nc2nnc(-c3ccc(C)c(S(=O)(=O)NC)c3)c3ccccc23)cc1,79% (inactive)
10,Cc1ccc(-c2nc3cc(C(C)C)ccc3o2)cc1NC(=O)c1cc2ccccc2o1,11% (active)
11,Cc1ccc(NC(=O)N2CCc3c([nH]c4ccccc34)C2c2ccccc2F)c(Cl)c1 (centres undefined),82% (inactive)
12,Cc1nc2nc(NCc3ccc(Br)cc3)[nH]n2c(=O)c1Cc1ccccc1,63% (inactive)
13,COc1ccc(NC(=O)c2sc3nc(C)c(C(=O)Nc4ccc(Cl)cc4)c(-c4ccc(Br)cc4)c3c2N)cc1,75% (inactive)
14,O=C(NCC(c1ccco1)S(=O)(=O)c1cccs1)c1ccccc1F (centres undefined),80% (inactive)
15,Cc1cc(C)c(NC(=O)Cn2nnc(-c3nc(-c4ccncc4)no3)c2N)c(C)c1,71% (inactive)
16,COc1ccc(C(=O)NCC(c2cccnc2)N2CCc3ccccc3C2)cc1OC (centres undefined),93% (inactive)
17,Cc1ccc(CNC(=O)CN2C(=O)COc3ccc(S(=O)(=O)Nc4ccccc4)cc32)cc1,-6% (active)
18,COc1ccccc1N1CCN(C(=O)c2cnn(-c3ccc(C)c(C)c3)c2C2CCN(C(=O)OC(C)(C)C)CC2)CC1,99% (inactive)
19,Cc1ccc(OCC(=O)Nc2cccc(C(=O)OCc3cc(=O)n4c(C)csc4n3)c2)cc1,69% (inactive)
20,COc1ccc(-c2onc(C)c2C)cc1S(=O)(=O)NCCc1ccccc1,57% (inactive)
21,C=Cc1ccc(Cn2c(=O)n(-c3cccc(Cl)c3)c(=O)c3c4c(sc32)CN(C(C)=O)CC4)cc1,81% (inactive)
22,CCc1ccc2nc(N3CCCC3)c(C#N)cc2c1,108% (inactive)
23,CCOC(=O)c1ccn(-c2nc(-c3cccc(OC)c3)cc(C(F)(F)F)n2)n1,48% (inactive)
24,CCc1cccc(NC(c2nnc(-c3ccccc3)o2)c2ccc(F)cc2Cl)c1 (centres undefined),70% (inactive)

row,SMILES,survival
1,COc1ccc(N2CC(NC(=O)c3ccco3)CC2=O)cc1OC (centres undefined),68% (inactive)
2,COc1ccc(OC)c(NC(=O)CSC2=Nc3ccccc3C3=NC(CCC(=O)NCCc4ccccc4)C(=O)N23)c1 (centres undefined),73% (inactive)
3,CCCCOc1ccc(Cn2c(=O)oc3ccccc32)cc1,113% (inactive)
4,CCc1ccccc1NC(=O)C(CC)Oc1ccccc1-c1nnc(-c2ccccc2)o1 (centres undefined),0% (active)
5,O=C(CCCSc1nc(-c2ccco2)cc(C(F)(F)F)n1)NCC1CCCO1 (centres undefined),108% (inactive)
6,COC(=O)c1c(NC(=O)CCCOc2cccc(C)c2)sc2c1CCC(C)C2 (centres undefined),4% (active)
7,COc1ccc(N(C(=O)COc2ccc(Br)cc2)S(=O)(=O)c2ccc(C)cc2)cc1,87% (inactive)
8,COc1ccc(CCNC(=O)c2ccc3nc(Cc4ccccc4)oc3c2)cc1OC,124% (inactive)
9,O=c1c2ccccc2n(Cc2c(F)cccc2Cl)c(=O)n1CCc1ccccc1,83% (inactive)
10,O=C1CC(c2ccccc2)Cc2[nH]c(=O)c(C(=O)Nc3ccc(F)cc3)cc21 (centres undefined),75% (inactive)
11,CCCC(C)C(=O)Nc1nnc(C(F)(F)F)s1 (centres undefined),100% (inactive)
12,CCCSCCCNC(=O)c1ccc2c(c1)sc1nc(-c3ccc(OCC)cc3)cn12,85% (inactive)
13,Cc1ccc2oc(=O)n(Cc3ccccc3Cl)c2c1,-2% (active)
14,COC(=O)c1sc2cccc(F)c2c1S(=O)(=O)Nc1cc(OC)cc(OC)c1,0% (active)
15,Cc1ccc2nc(-c3ccc(O)cc3)c(Nc3ccc(Cl)cc3)n2c1,69% (inactive)
16,CCc1ccc(C(=O)CC2(O)C(=O)N(CCc3ccccc3)c3ccc(Br)cc32)cc1 (centres undefined),36% (inactive)
17,O=C(Nc1ccccc1)Nc1nnc(SCC(=O)N2CCCCC2)s1,131% (inactive)
18,COC(=O)c1c(NC(=O)COc2ccc(C(C)C)cc2)sc2c1CCCC2,51% (inactive)
19,COc1cc(C2c3c(-c4c(C)cc(C)cc4O)n[nH]c3C(=O)N2Cc2ccco2)cc(OC)c1OC (centres undefined),98% (inactive)
20,Cc1cccc(NC(=O)Cn2nnc(C(=O)NCc3cccs3)c2N)c1,89% (inactive)
21,CCn1c2c(c(=O)n3ncc(C(=O)Nc4ccc(Cl)cc4C)c13)CN(Cc1ccc(OC)cc1)CC2,76% (inactive)
22,O=C(CCn1ccc2cc(S(=O)(=O)N3CCCC3)ccc21)NCc1ccccc1Br,72% (inactive)
23,COc1ccc(Nc2cc(C(=O)NCCCN(C)C3CCCCC3)c3ccccc3n2)cc1,99% (inactive)
24,Cc1ccc(CN2CCC(CNC(=O)Nc3cccc(Cl)c3C)C2)cc1 (centres undefined),88% (inactive)

row,SMILES,survival
1,COc1cc2c(cc1OC)C(COc1ccc(F)cc1)N(C(=O)c1ccc(S(=O)(=O)N3CCCC3)cc1)CC2 (centres undefined),88% (inactive)
2,CCOC(=O)c1cc(-c2ccccc2)n(CCC(=O)NCCc2cccc(C)c2)c1C,49% (inactive)
3,Cc1cccc(S(=O)(=O)c2cn(Cc3ccc(F)cc3)c3cc(N4CCCCC4)c(F)cc3c2=O)c1,-4% (active)
4,CCN1CCN(C(c2ccccc2)c2c(O)cc(C)n(CCOC)c2=O)CC1 (centres undefined),91% (inactive)
5,Clc1ncnc2sc3c(c12)CCCC3,108% (inactive)
6,COCCNc1c(-c2ccc(N)cc2)nc2ccc(C)cn12,101% (inactive)
7,COc1cccc(-c2nc(CS(=O)CC(=O)N3CCN(c4cccc(C(F)(F)F)c4)CC3)c(C)o2)c1 (centres undefined),-2% (active)
8,CN1CC2(C)CN(C(=O)c3ccccc3Cl)CC(C)(C1)C2,112% (inactive)
9,CCOC(=O)Cn1c(=O)n(CC2CCCO2)c2nc(-c3ccc(C)cc3)nc(C(N)=O)c21 (centres undefined),63% (inactive)
10,Cc1c(Cl)cccc1NC(=O)CSc1nc2ncccc2o1,1% (active)
11,COc1cc2ncc3c(-c4ccccc4)nn(CC(=O)NC4CCCCC4)c3c2cc1OC,79% (inactive)
12,CCc1ccc(-c2[nH]c3c(c2-c2c(-n4cccc4)n(C)c(=O)n(C)c2=O)c(=O)n(C)c(=O)n3C)cc1,105% (inactive)
13,CCn1cc2nc(SCc3c(F)cccc3Cl)n(CCc3ccccc3)c(=O)c2n1,64% (inactive)
14,Cc1cccc(-c2noc(-c3ccc(NCc4cccnc4)c([N+](=O)[O-])c3)n2)c1,81% (inactive)
15,Cc1cccc(NC(=O)CSc2nccn2Cc2ccc(F)cc2)c1C,71% (inactive)
16,CCOC(=O)c1c(-c2ccccc2)oc2ccc(NS(=O)(=O)c3ccccc3)cc12,7% (active)
17,CN(C)c1ccc(CNC(=O)c2cc3cc(S(=O)(=O)N4CCCCC4)ccc3n2C)cc1,0% (active)
18,O=C(NCCCN1CCN(c2ccccc2F)CC1)c1cc2c(s1)-c1ccccc1OC2,11% (active)
19,CCOc1ccccc1NC(=O)COC(=O)CC(C)(C)CC1=NS(=O)(=O)c2ccccc2N1,63% (inactive)
20,Cc1cccc(CNC(=O)CCCN2C(=O)CCn3nc(-c4cn(C)c5ccccc45)cc32)c1,-6% (active)
21,COc1ccc(N2CCN(C(=O)Cc3c(C(=O)O)c(C)cn3C)CC2)cc1,14% (active)
22,Cc1nn(C)c2c1c(-c1ccccc1)cc(=O)n2Cc1c(F)cccc1Cl,-6% (active)
